Compounds with a hit are over-represented: about 11% of the library has one in this group of screens.
G9a block: G9a (human) methyltransferase inhibition; Q96KQ7; G9a H3K9 monomethylation, AlphaScreen, 2 h; Potency, µM (series often up to 102 µM), without a hit: at the top dose activity, negative = inhibition, hits mostly inhibitors; AID 504332; 350,000 tested, 8.8% active; note: % is set by controls: 0 for no effect and ±100 for the full control effect; nearly all actives have a fitted effect of over 75% in size
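Chemiluminescent proximity detection of H3K9 monomethylation, read after 10 min bead incubation in the dark. Reaction: 20 nM G9a, 500 nM biotin-H3K9 peptide, 20 uM SAM cofactor, 2 h, room temperature, following 15 min enzyme-compound preincubation.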
HP1b chromo inh: blocks HP1-beta chromodomain binding to methylated histone tails. P83916. AlphaScreen HP1-beta / biotin-H3K9me3 peptide binding. Potency, µM (series often up to 114 µM), for the others: top-dose activity change, negative = inhibition, hits mostly inhibitors. 390,000 tested, 0.56% active. AID 540317; note: nearly all actives have a fitted effect of over 70% in size
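HP1-beta protein (50 nM final) preincubated 30 min at room temperature with biotinylated H3(1-18)K9me3 peptide (50 nM) in PBS pH 7.4, 0.01% Tween-20, then compound added for 30 min. AlphaScreen streptavidin donor/nickel chelate acceptor beads (10 ug/mL final), 30 min dark, luminescence read.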
JMJD2A Tudor: inhibitors of human JMJD2A Tudor domain; AlphaScreen JMJD2A-Tudor / H3K4me3 peptide binding; Potency, µM (doses to about 114 µM), inactives show at the top dose activity change, negative = inhibition, actives largely listed as inhibitors; 390,000 tested, 4.4% active; note: % is set by controls: 0 for no effect and ±100 for the full control effect; nearly all actives have a fitted effect of over 50% in size
VDR inhibitor: vitamin D3 receptor (human) inhibition. AID 504847. VDR-SRC2-3 peptide fluorescence polarization, 2 h. 400,000 tested, 0.93% active. Potency, µM, inactives show max response, negative = inhibition, hits mostly inhibitors; note: % is set by controls: 0 for no effect and ±100 for the full control effect
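The screen uses fluorescence polarization to detect compounds that interfere with recruitment of the SRC2-3 coactivator peptide to VDR; plates are read after 2 h at room temperature.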
PLK1 PBD block: blocks phosphopeptide binding to human PLK1 polo-box domain; P53350; Plk1 PBD binding of FITC phosphopeptide, fluorescence polarization; Potency, µM, without a hit: max response, negative = inhibition, actives largely listed as inhibitors; 360,000 tested, 2.8% active; AID 720504; note: series mostly up to about 57 µM; % is set by controls: 0 for no effect and ±100 for the full control effect; nearly all actives have a fitted effect of over 65% in size
Target sequence (P53350 whole entry, looked up, the tested form may be a part): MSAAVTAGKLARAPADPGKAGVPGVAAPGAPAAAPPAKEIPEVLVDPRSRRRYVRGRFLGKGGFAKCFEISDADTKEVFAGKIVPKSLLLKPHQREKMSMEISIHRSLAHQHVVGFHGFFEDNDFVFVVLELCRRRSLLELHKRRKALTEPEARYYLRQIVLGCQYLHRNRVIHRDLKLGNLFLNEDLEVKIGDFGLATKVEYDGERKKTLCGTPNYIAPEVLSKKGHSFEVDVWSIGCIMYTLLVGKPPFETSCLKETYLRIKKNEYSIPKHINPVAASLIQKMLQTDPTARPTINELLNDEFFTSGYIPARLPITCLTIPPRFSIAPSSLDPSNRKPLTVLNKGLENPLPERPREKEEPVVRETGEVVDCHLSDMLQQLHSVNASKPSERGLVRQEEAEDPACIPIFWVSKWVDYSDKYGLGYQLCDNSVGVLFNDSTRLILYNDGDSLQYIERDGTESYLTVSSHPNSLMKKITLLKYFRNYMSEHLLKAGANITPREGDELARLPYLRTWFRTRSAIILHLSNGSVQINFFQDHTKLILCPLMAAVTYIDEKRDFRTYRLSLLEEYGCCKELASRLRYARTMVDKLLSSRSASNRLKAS
BAZ2B block: blocks human BAZ2B; AlphaScreen BAZ2B-H3K14Ac peptide displacement; Potency, µM (series often up to 114 µM), for inactives: at the top dose activity change, negative = inhibition, most hits filed as inhibitors; 360,000 tested, 4.4% active; AID 504333; note: % is set by controls: 0 for no effect and ±100 for the full control effect; nearly all actives have a fitted effect of over 60% in size
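Protein-peptide AlphaScreen: BAZ2B 50 nM, b-H3K14Ac 50 nM, 1x PBS pH 7.4 + 0.01% Tween-20. Preincubation 30 min RT; cpd 30 min RT (top 110 uM); beads 20 min RT, light-protected.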
* = called active by the depositor; ? = inconclusive; · = not tested or not shown; [ ] = another dose, or the depositor's remark. Calls come from the whole dose curve; as a rule, active = well fitted curve in the direction sought with a large enough effect; inconclusive = small, poorly fitted or top-dose-only effect, or another doubt; inactive = no such curve, though single readings can be large; an effect the other way counts as inactive or inconclusive. Potency is the fitted concentration of half-maximal effect.

SMILES	G9a block	HP1b chromo inh	JMJD2A Tudor	VDR inhibitor	PLK1 PBD block	BAZ2B block
Cc1ccc(S(=O)(=O)NCC2CCC(C(=O)NCc3ccco3)CC2)cc1 (stereo unspecified)	8.1%[12.7 µM]	25.3%	-20.0%	-16.4%	-5.2%	4.5%
N#Cc1c(-c2cccs2)nc(SCc2ccc(Cl)cc2)[nH]c1=O	-24.6%	-28.0%	?	-5.0%	21.2µM*	?
CCOC(=O)c1c(NC(=O)COc2ccccc2Br)sc2c1CCCCC2	10µM*	-6.3%	-5.2%	89.1µM*	·	14.2%
COc1ccc(NC(=O)c2ccc(=O)oc2)cc1	50.1µM*	36.0%	-21.5%	11.2%	-7.6%	-4.4%
CN[C@H]1[C@H](O)[C@@H](O[C@@H]2[C@H](O)[C@@H](O[C@H]3OC(CN)=CC[C@H]3N)[C@@H](N)C[C@H]2N)OC[C@@]1(C)O	-13.6%[21.5 µM]	·	·	-8.6%	·	·
O=C(CSc1ncccn1)NC(=O)Nc1ccc2c(c1)OCCO2	44.7µM*	46.0%	-1.0%	17.1%	-2.3%	-15.6%
O=C1CN(C(=O)COc2ccccc2Cl)c2ccccc2N1	?	31.0%	-11.3%	-20.0%	3.9%	-5.4%
CN(C)c1ccc(/C=C2\C(=N)N3N=C(CC(=O)N4CCCCC4)SC3=NC2=O)cc1	-14.9%	6.7%[57 µM]	?	-8.9%	66.3%	?
CCCCn1c(SCC(=O)Nc2ccc3c(c2)CCC3)nc2ccccc2c1=O	-13.6%[59 µM]	15.4%	-23.4%	-2.1%	29.9µM*	-16.0%
COc1cccc(C(=O)/C=C2\Sc3ccccc3N2C)c1	53.9%	162.7%	82.5%	-2.3%	-11.7%	57.4%
COc1cc([C@H]2OC[C@H]3[C@@H]2CO[C@H]3c2ccc(O)c(OC)c2)ccc1O	·	28.4%	-17.1%	1.4%	1.6%	·
CCOC(=O)/C=C/CCCC=O	·	·	·	5.8%	·	·
COc1ccc(C2=Nn3c(nnc3-c3cccc(OC)c3OC)SC2)cc1OC	·	·	-3.4%	·	·	·
Cc1cccc(C(=O)NCC(=O)OCC(=O)c2ccc3ccccc3c2)c1	·	21.0%[57 µM]	-16.2%[57.1 µM]	-10.8%	·	·
COc1ccc(N2C(=O)CC(Sc3nnnn3-c3ccc(F)cc3)C2=O)cc1 (stereo unspecified)	?	72.8%	-9.1%	-8.6%	?	-21.7%
O=[S+]([O-])(c1ccc2c(c1)OCCO2)N1CCN([S+](=O)([O-])c2ccc(F)cc2Br)CC1	·	·	-9.6%	·	·	·
Cc1ccc2c(c1)c1c(n2C)C(=O)CCC1	11.8%[12.7 µM]	63.4%	15.7%	-22.7%	-6.8%	17.1%
COc1ccc2nc(SCC(=O)N3CCN(c4ccc(F)cc4)CC3)c(C#N)cc2c1	?	?	?	-7.8%	2.99µM*	8.2%
Cn1cccc1/C=N/N1CCN(c2ccccc2)CC1	31.6µM*	?	-10.5%[11.4 µM]	-5.5%	-12.8%	50.1µM*
Cc1ccc(C2(C)NC(=O)N(CC(=O)NNC(=O)c3ccoc3C)C2=O)cc1 (stereo unspecified)	0.5%	7.6%	-4.8%	3.1%	-4.9%	5.0%
Cn1c2cc(Br)sc2c2cnn(Cc3ccccc3F)c(=O)c21	·	·	0.7%	·	·	·
Cc1cc(=O)c(C(=O)O)cn1-c1ccc(C(C)C)cc1	44.7µM*	8.5%	3.5%	-8.2%	-6.8%	?
COc1ccc(S(=O)(=O)N2CCOCC2)cc1NC(=O)c1cccs1	14.4%[12.7 µM]	34.8%	5.4%	13.9%	-0.6%	3.4%
CC1CCN(C(=O)COC(=O)c2ccc3c(c2)C(=O)N(Cc2ccco2)C3=O)CC1	56.2µM*	28.3%	-13.9%	5.3%	4.1%	-12.9%
COC(=O)c1c(NC(=O)COc2cc(C)c(Cl)c(C)c2)sc2c1CCCC2	7.08µM*	?	-15.4%	?	·	24.2%
SMILES	G9a block	HP1b chromo inh	JMJD2A Tudor	VDR inhibitor	PLK1 PBD block	BAZ2B block
Cc1cc(C(=O)NC2CC(C)(C)Cc3c2cnn3-c2ccc(F)cc2)no1 (stereo unspecified)	42.7%	49.1%	-7.5%	8.4%	8.8%	-20.1%
COc1ccc(CCNC(=O)C2CC(=O)N(c3ccc(C)cc3)C2)cc1OC (stereo unspecified)	-2.3%[59 µM]	28.0%	-11.2%	-4.3%	4.2%	-0.7%
COc1ccc(Cn2ccc3nc(C)c(C(=O)Nc4ccc(OC)c(OC)c4)cc3c2=O)cc1	-2.4%[59 µM]	20.3%	-1.6%	1.0%	·	1.3%
Cc1ccc(O)c(CNc2cccc3cccnc23)c1	·	?	?	-10.8%	-2.4%	31.6µM*
Cc1sc2c(c1C)CN(C(C)(C)C)CN2C(=O)c1ccccc1	50.1µM*	21.7%	-1.5%	9.6%	-6.0%	?
Cc1cc(OCC(O)CN2CCN(C)CC2)ccc1C(C)C (stereo unspecified)	89.1µM*	11.7%	-15.9%	8.8%	-0.1%	-1.7%
Cc1cc(C)n2c(SCC(=O)Nc3ccc(F)cc3F)nnc2n1	?	-4.8%	89.1µM*	?	?	-12.6%
Cc1ccccc1-n1c(SC/C(O)=C(\C#N)c2nc3ccccc3[nH]2)nnc1-c1ccncc1	?	?	79.4µM*	-26.6%	?	-2.4%
CN(CCCNC(=O)c1cn(C)c2ccc(S(=O)(=O)N(C)C)cc2c1=O)c1ccccc1	50.1µM*	-1.2%	?	-3.7%	-8.2%	?
Brc1cc(Br)cc(CN2CCSCC2)c1	·	53.5%	4.8%	-1.6%	-0.2%	18.3%
OC1(c2ccccc2)CN(c2ccccc2)C2=[N+]1CCS2 (stereo unspecified)	-23.4%[59 µM]	0.8%	-20.1%	-9.2%	-0.7%	39.8µM*
O=[N+]([O-])c1ccc(/C=N/n2c(COc3ccccc3)n[nH]c2=S)cc1	?	-15.8%	79.4µM*	-14.2%	?	?
CN(C)CCNC(=O)CN1N=C(c2ccccc2)CCC1=O	2.6%[59 µM]	52.7%	-2.4%	4.7%	·	9.0%
N#C/C(C(=O)NCc1ccco1)=C1/SC=C(c2ccccc2)N1c1ccccc1	15.8µM*	35.3%	-7.4%	-18.9%	1.2%	-3.3%
O=[N+]([O-])c1ccc(Nc2nc(Cl)nc(NCCO)n2)cc1	-50.5%	32.9%	-5.4%	8.7%	-13.0%	-15.4%
CC1=NN(C(C#N)c2c(C)nn(Cc3ccccc3)c2C)C(C)(C)C1 (stereo unspecified)	35.5µM*	28.9%	?	0.8%	-10.9%	-4.6%
NC(=O)C1CCN(C(=O)CCc2nc3sc4c(c3c(=O)[nH]2)CCCC4)CC1	50.1µM*	-11.2%	?	8.8%	-27.7%	50.1µM*
COC(=O)c1ccc(NS(=O)(=O)c2ccc(Cl)cc2)o1	50.1µM*	-5.8%	-12.0%[11.4 µM]	13.4%	-20.4%	?

Assay outcomes deposited in PubChem BioAssay by National Center for Advancing Translational Sciences (NCATS).
